Out of some 5,500 compounds screened, about 2,000 (36%) were called active. Inconclusive results (about 18%) are left out. No stated cut-off is given here; in the data, active means normalized growth mostly below about 0.91 (no sharp cut-off); inconclusive means no clear call, values can overlap the other calls; inactive means mostly above about 0.92. Some of the results follow.
Test: chemical genetic growth profiling, strain panel (AID 1159580);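 further: tested at 20 µM; growth read once vehicle control cultures reached saturation at 30 °C; 1 = growth at the plate median or of vehicle wells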
Conditions: growth OD

Measured: normalized growth

COc1cc(NS(=O)(=O)c2ccc(N)cc2)ncn1
inactive: S. cerevisiae deletion strains, locus YJR075W, strain HOC1, stronger effect = lower value 0.984 | S. cerevisiae deletion strains, locus YKL009W, strain mrt4, stronger effect = lower value 0.982 | S. cerevisiae deletion strains, locus YKL068W, stronger effect = lower value 0.986 | S. cerevisiae deletion strains, locus YKL085W, strain MDH1 (second series), stronger effect = lower value 0.991 | S. cerevisiae deletion strains, locus YKL085W, strain MDH1, stronger effect = lower value 0.991 | S. cerevisiae deletion strains, locus YKL160W, strain elf1, stronger effect = lower value 0.98 | S. cerevisiae deletion strains, locus YKL190W, strain CNB1, stronger effect = lower value 0.978 | S. cerevisiae deletion strains, locus YKR001C, strain vps1, stronger effect = lower value 0.986 | S. cerevisiae deletion strains, locus YKR026C, strain gcn3, stronger effect = lower value 0.968 | S. cerevisiae deletion strains, locus YKR091W, strain srl3, stronger effect = lower value 0.99 | S. cerevisiae deletion strains, locus YLL001W, strain dnm1, stronger effect = lower value 0.974 | S. cerevisiae deletion strains, locus YLL026W, stronger effect = lower value 0.985 | S. cerevisiae deletion strains, locus YLL041C, strain sdh2, stronger effect = lower value 0.982 | S. cerevisiae deletion strains, locus YLR027C, strain aat2, stronger effect = lower value 0.988 | S. cerevisiae deletion strains, locus YLR039C, strain RIC1, stronger effect = lower value 1.02 | S. cerevisiae deletion strains, locus YLR058C, strain SHM2, stronger effect = lower value 0.972 | S. cerevisiae deletion strains, locus YLR102C, strain apc9, stronger effect = lower value 0.986 | S. cerevisiae deletion strains, locus YLR113W, strain HOG1, stronger effect = lower value 0.949 | S. cerevisiae deletion strains, locus YLR221C, strain rsa3, stronger effect = lower value 0.985 | S. cerevisiae deletion strains, locus YLR258W, strain gsy2, stronger effect = lower value 0.979 | S. cerevisiae deletion strains, locus YLR262C, strain YPT6 (second series), stronger effect = lower value 0.985 | S. cerevisiae deletion strains, locus YLR262C, strain YPT6, stronger effect = lower value 1.02 | S. cerevisiae deletion strains, locus YLR268W, strain sec22, stronger effect = lower value 0.948 | S. cerevisiae deletion strains, locus YLR320W, strain mms22, stronger effect = lower value 0.979 | S. cerevisiae deletion strains, locus YLR330W, strain CHS5, stronger effect = lower value 0.998 | S. cerevisiae deletion strains, locus YLR342W, strain FKS1 (second series), stronger effect = lower value 1.04 | S. cerevisiae deletion strains, locus YLR342W, strain FKS1, stronger effect = lower value 1.02 | S. cerevisiae deletion strains, locus YLR357W, strain rsc2, stronger effect = lower value 0.93 | S. cerevisiae deletion strains, locus YLR370C, strain arc18, stronger effect = lower value 0.979 | S. cerevisiae deletion strains, locus YLR371W, strain rom2, stronger effect = lower value 0.992 | S. cerevisiae deletion strains, locus YLR384C, strain iki3, stronger effect = lower value 0.974 | S. cerevisiae deletion strains, locus YLR418C, strain cdc73, stronger effect = lower value 0.983 | S. cerevisiae deletion strains, locus YML016C, strain PPZ1, stronger effect = lower value 0.992 | S. cerevisiae deletion strains, locus YML032C, strain rad52, stronger effect = lower value 0.991 | S. cerevisiae deletion strains, locus YML120C, strain ndi1, stronger effect = lower value 1.01 | S. cerevisiae deletion strains, locus YML124C, strain tub3, stronger effect = lower value 0.988 | S. cerevisiae deletion strains, locus YMR058W, strain fet3, stronger effect = lower value 0.993 | S. cerevisiae deletion strains, locus YMR078C, strain ctf18, stronger effect = lower value 0.981 | S. cerevisiae deletion strains, locus YMR125W, strain sto1, stronger effect = lower value 0.963 | S. cerevisiae deletion strains, locus YMR129W, stronger effect = lower value 0.996 | S. cerevisiae deletion strains, locus YMR205C, strain PFK2, stronger effect = lower value 0.992 | S. cerevisiae deletion strains, locus YMR223W, strain ubp8, stronger effect = lower value 0.981 | S. cerevisiae deletion strains, locus YMR231W, strain pep5, stronger effect = lower value 0.975 | S. cerevisiae deletion strains, locus YMR263W, strain SAP30, stronger effect = lower value 0.982 | S. cerevisiae deletion strains, locus YMR307W, strain GAS1, stronger effect = lower value 1.1 | S. cerevisiae deletion strains, locus YNL067W, strain RPL9B, stronger effect = lower value 0.981 | S. cerevisiae deletion strains, locus YNL071W, strain lat1, stronger effect = lower value 0.969 | S. cerevisiae deletion strains, locus YNL153C, strain GIM3, stronger effect = lower value 0.965 | S. cerevisiae deletion strains, locus YNL183C, strain NPR1, stronger effect = lower value 0.933 | S. cerevisiae deletion strains, locus YNL209W, strain ssb2, stronger effect = lower value 0.975 | S. cerevisiae deletion strains, locus YNL233W, strain BNI4, stronger effect = lower value 0.987 | S. cerevisiae deletion strains, locus YNL248C, strain rpa49, stronger effect = lower value 0.931 | S. cerevisiae deletion strains, locus YNL250W, strain rad50, stronger effect = lower value 0.979 | S. cerevisiae deletion strains, locus YNL271C, strain bni1, stronger effect = lower value 0.992 | S. cerevisiae deletion strains, locus YNL298W, strain CLA4, stronger effect = lower value 0.983 | S. cerevisiae deletion strains, locus YNL307C, strain MCK1, stronger effect = lower value 0.979 | S. cerevisiae deletion strains, locus YNL322C, strain KRE1 (second series), stronger effect = lower value 0.955 | S. cerevisiae deletion strains, locus YNL322C, strain KRE1, stronger effect = lower value 0.991 | S. cerevisiae deletion strains, locus YNR049C, strain mso1, stronger effect = lower value 0.979 | S. cerevisiae deletion strains, locus YNR052C, strain pop2, stronger effect = lower value 0.987 | S. cerevisiae deletion strains, locus YOL006C, strain TOP1, stronger effect = lower value 0.965 | S. cerevisiae deletion strains, locus YOL012C, strain htz1 1.08 | S. cerevisiae deletion strains, locus YOL147C, strain pex11, stronger effect = lower value 0.982 | S. cerevisiae deletion strains, locus YOR001W, strain rrp6, stronger effect = lower value 0.998 | S. cerevisiae deletion strains, locus YOR061W, strain CKA2, stronger effect = lower value 0.961 | S. cerevisiae deletion strains, locus YOR069W, strain VPS5, stronger effect = lower value 0.992 | S. cerevisiae deletion strains, locus YOR070C, strain gyp1, stronger effect = lower value 0.984 | S. cerevisiae deletion strains, locus YOR080W, strain dia2, stronger effect = lower value 0.977 | S. cerevisiae deletion strains, locus YOR083W, strain WHI5, stronger effect = lower value 0.989 | S. cerevisiae deletion strains, locus YOR106W, strain vam3, stronger effect = lower value 0.981 | S. cerevisiae deletion strains, locus YOR136W, strain idh2, stronger effect = lower value 0.981 | S. cerevisiae deletion strains, locus YOR144C, strain elg1, stronger effect = lower value 0.982 | S. cerevisiae deletion strains, locus YOR184W, strain ser1, stronger effect = lower value 0.989 | S. cerevisiae deletion strains, locus YOR231W, strain MKK1, stronger effect = lower value 0.97 | S. cerevisiae deletion strains, locus YOR265W, strain rbl2, stronger effect = lower value 0.991 | S. cerevisiae deletion strains, locus YOR270C, strain vph1, stronger effect = lower value 0.95 | S. cerevisiae deletion strains, locus YOR290C, strain snf2, stronger effect = lower value 0.976 | S. cerevisiae deletion strains, locus YOR316C, strain cot1, stronger effect = lower value 0.982 | S. cerevisiae deletion strains, locus YPL051W, strain arl3, stronger effect = lower value 0.981 | S. cerevisiae deletion strains, locus YPL055C, strain LGE1, stronger effect = lower value 0.92 | S. cerevisiae deletion strains, locus YPL078C, strain atp4, stronger effect = lower value 0.988 | S. cerevisiae deletion strains, locus YPL106C, strain sse1, stronger effect = lower value 0.969 | S. cerevisiae deletion strains, locus YPL240C, strain hsp82, stronger effect = lower value 0.997 | S. cerevisiae deletion strains, locus YPL256C, strain CLN2, stronger effect = lower value 0.974 | S. cerevisiae deletion strains, locus YPR119W, strain clb2, stronger effect = lower value 0.982 | S. cerevisiae deletion strains, locus YPR141C, strain kar3, stronger effect = lower value 0.97 | S. cerevisiae deletion strains, locus YPR163C, strain tif3, stronger effect = lower value 0.985 | S. cerevisiae deletion strains, locus YPR167C, strain met16, stronger effect = lower value 0.994 | S. cerevisiae deletion strains, strain wtn01, stronger effect = lower value 0.981 | S. cerevisiae strains, strain wild type, stronger effect = lower value 0.981
